PubChem BioAssay AID493087 (The Scripps Research Institute Molecular Screening Center, 2011)
The whole screen tested about 340,000 compounds, of which about 240 (0.071%) were called active. For the sample, actives were picked, then their nearest neighbours and some compounds at random. A number with no mark means an inactive call.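 How the source made its calls: active means activation above the mean of all tested compounds plus 3 SD, set per screening campaign (cut at about 17% in these data); inactive means the rest.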

Each compound was assayed against Insulin-degrading enzyme (Homo sapiens) (UniProt P14735) (assay: enhanced cellular IDE Abeta cleavage – fluorescence polarization, HEK cells, FAbeta-B substrate, primary screen (AID 493087)). Details: at 5.96 µM, active compounds read high, 0% vehicle, 100% cell-free pure enzyme wells.
Insulin-degrading enzyme (Homo sapiens), sequence (P14735 whole entry, looked up): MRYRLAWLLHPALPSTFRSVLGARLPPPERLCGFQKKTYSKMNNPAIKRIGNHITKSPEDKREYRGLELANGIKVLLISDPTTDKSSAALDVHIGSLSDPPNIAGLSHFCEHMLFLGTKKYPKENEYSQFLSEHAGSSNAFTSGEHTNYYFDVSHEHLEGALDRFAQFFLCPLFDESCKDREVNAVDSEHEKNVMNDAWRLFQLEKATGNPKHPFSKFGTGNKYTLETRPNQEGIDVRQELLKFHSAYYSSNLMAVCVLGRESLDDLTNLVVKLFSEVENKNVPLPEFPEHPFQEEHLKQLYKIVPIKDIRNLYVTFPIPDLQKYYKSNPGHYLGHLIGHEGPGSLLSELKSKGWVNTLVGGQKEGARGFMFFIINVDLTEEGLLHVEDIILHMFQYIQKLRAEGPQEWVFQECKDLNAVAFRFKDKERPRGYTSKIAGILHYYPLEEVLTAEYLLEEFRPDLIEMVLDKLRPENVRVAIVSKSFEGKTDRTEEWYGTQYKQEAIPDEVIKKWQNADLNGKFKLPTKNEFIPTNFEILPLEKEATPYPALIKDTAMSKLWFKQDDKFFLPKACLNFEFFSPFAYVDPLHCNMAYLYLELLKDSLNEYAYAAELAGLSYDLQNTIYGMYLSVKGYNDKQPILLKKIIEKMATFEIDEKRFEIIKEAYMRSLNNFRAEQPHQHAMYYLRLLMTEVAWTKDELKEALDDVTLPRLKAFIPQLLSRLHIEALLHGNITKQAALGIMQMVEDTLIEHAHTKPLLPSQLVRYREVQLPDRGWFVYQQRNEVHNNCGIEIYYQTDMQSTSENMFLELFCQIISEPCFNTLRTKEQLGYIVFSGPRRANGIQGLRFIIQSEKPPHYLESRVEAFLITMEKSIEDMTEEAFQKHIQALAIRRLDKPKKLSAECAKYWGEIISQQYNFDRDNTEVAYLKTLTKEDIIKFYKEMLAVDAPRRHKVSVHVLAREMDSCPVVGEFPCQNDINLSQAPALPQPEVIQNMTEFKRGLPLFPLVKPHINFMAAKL
With `COc1ccc(-c2c(-c3cc(OC)cc(OC)c3)n(C)c3ccc(-c4ccn[nH]4)cc23)cc1` the activation was 1.2%. For `O=C(Nc1ccccc1C(=O)N1CCCCC1)c1ccco1`, the activation was 7.42%. In the case of `O=C1CCC[C@@H]2CC(N3CCCCC3)C[C@@H]3CCN1[C@H]23` (some centres not stated), the activation was 3.58%. `CCOC(=O)C1(CCOc2ccccc2)CCN(Cc2cc(OC)cc(OC)c2)CC1` gave an activation of -1.76%. With `Cc1ccc(Cl)cc1NC(=O)CN1CCN(S(=O)(=O)N2CCOCC2)CC1` the activation was 3.41%. `O=C(CSc1nc2nccnc2c(=O)n1Cc1cccs1)Nc1ccccc1F` was tested, and the activation was -1.39%. With `CCCCCCCCCCOC(=O)Cn1c(COc2ccc(C)cc2)[n+](C)c2ccccc21` the activation was 21.7% (active). `COc1ccc(-c2csc3ncnc(Oc4ccc5c(C)cc(=O)oc5c4)c23)cc1` was tested, and the activation was -0.97%. Work on `CCc1nnc(NC(=O)C2CC(=O)N(c3ccc4c(c3)OCCO4)C2)s1` (configuration not stated) yielded an activation of 3.02%. In the case of `Cc1cc2oc(C(=O)Nc3c(C)n(C)n(-c4ccccc4)c3=O)c(C)c2cc1Cl`, the activation was 1.29%. `Cc1ccc(NC2CCCN(C(=O)CCC3(C)CC3)C2)cc1C` (configuration not stated) gave an activation of 3.99%. `NC(=O)COC(=O)c1ccc2c(c1)C(=O)N(Cc1ccco1)C2=O` was tested, and the activation was 1.77%. For `CCOc1ccc(N2C(=O)/C(=C/c3ccc(C)o3)N(C)C2=S)cc1`, the activation was 2.68%. In the case of `CCN1CCN(c2cc3nc(C)n(Cc4ccccc4)c(=O)c3cc2NC(=O)c2ccccc2F)CC1`, the activation was 2.61%. `Cc1ccc(NC(=O)C(c2ccccc2)N2CCN(C(=O)c3ccco3)CC2)cc1` (configuration not stated) gave an activation of 0.44%. Work on `Cn1c2ccccc2c2cc(/C=C(\NC(=O)c3ccccc3)C(=O)NCC(=O)O)ccc21` yielded an activation of -43.6%. `CCCCSCCCNC(=O)C1CCC(CNS(=O)(=O)c2ccc(NC(C)=O)cc2)CC1` (configuration not stated) showed an activation of -0.18%. For `CCOC(=O)C1CCCN(S(=O)(=O)c2ccc3c(c2)C(C)(C)C(=O)N3C)C1` (configuration not stated), the activation was 4.3%. `Cn1c2c(c(=O)n(C)c1=O)[C@@H]1c3c(ccc4ccccc34)OC[C@@H]1CO2` showed an activation of 9.31%. For `CN(C(=O)CSc1nnc(C2CC2)n1C)C1CCCc2ccccc21` (configuration not stated), the activation was 0.43%. With `Oc1ccc2ccc3cccc[n+]3c2c1` the activation was 26.2% (active). `Cc1ccc(S(=O)(=O)N(C)C)cc1NC(=O)CN1c2cccc3cccc(c23)S1(=O)=O` gave an activation of -4.07%. For `CC(C)[C@@H](C(=O)OCC(=O)c1ccc2c(c1)NC(=O)CO2)N1C(=O)c2ccccc2C1=O`, the activation was 6.47%. For `O=C(COC(=O)c1ccncc1)Nc1ccc2c(c1)OCO2`, the activation was 3.58%. Work on `O=C1/C(=C\c2ccc(O)cc2)CCC1CNc1ccc(Cl)cc1` (configuration not stated) yielded an activation of -1.61%. With `O=C(NCCc1ccc(F)cc1)c1ccc2nccnc2c1` the activation was -0.11%. Compound `CC1CCC(NS(=O)(=O)c2ccc3c(c2)CC(=O)N3)CC1` (configuration not stated) has an activation of 3.97%. In the case of `CCn1c(=O)c([N+](=O)[O-])c(NCc2ccc3c(c2)OCO3)c2ccccc21`, the activation was 23.5% (active). For `COc1ccc(Cn2cc(CN3CCS(=O)(=O)N(Cc4ccc(-c5cccc(Cl)c5)cc4)C(C)C3=O)nn2)cc1` (configuration not stated), the activation was 1.16%. `O=C(CCC(=O)N1CCN(S(=O)(=O)c2ccc(Cl)cc2)CC1)NCc1cccc(C(F)(F)F)c1` gave an activation of 2.14%. `N#Cc1cccc(CN2CCC(=O)N([C@H](CO)c3ccccc3)CC2)c1` showed an activation of 2.37%. `CCC(=O)NNc1cc(=O)c2c(=O)n(C)c(=O)n(C)c2[nH]1` showed an activation of 3.85%. In the case of `C#CCOCCOCCOCCNc1nc(N2CCN(C(=O)CCCCCCCCCCNC(=O)Cn3cc(CCCCCN)nn3)CC2)nc(N2CCN(C(=O)CCCCCCCCCCNC(=O)[C@H](CO)n3cc(CCCSC)nn3)CC2)n1`, the activation was 32.6% (active). For `COC(=O)[C@]1(S(=O)(=O)c2ccccc2)C[C@@H]2ON=C(c3ccc(OC)cc3)[C@@H]2C1`, the activation was -5.33%. `CN(CC(=O)NC1CCCCC1)S(=O)(=O)c1cccc2cccnc12` showed an activation of 4.22%. Work on `O=C1CC(c2ccccc2)C(=O)N2C(=O)CC(c3ccccc3)C(=O)N12` (configuration not stated) yielded an activation of 3.82%. In the case of `CC(=O)c1ccc(N2CCN(CC(O)c3ccccc3)CC2)cc1` (configuration not stated), the activation was 3.22%. With `Cc1noc(C)c1CSCC(=O)Nc1ccc(Br)cc1Cl` the activation was 2.79%. With `CC1=C(C)CC(C(=O)NNC(=O)c2csc3c2CCC(C(C)(C)C)C3)C(C(=O)O)C1` (configuration not stated) the activation was 4.06%. Work on `Cc1cccc2c1cnn2C(=O)CCC(=O)NC1CCCCC1` yielded an activation of 0.37%. `CCCC(C)C(=O)OCC(=O)Nc1c(Br)cc(C)cc1Br` (configuration not stated) gave an activation of 4.33%. `CC1CCN(C(=O)C2CCN(S(=O)(=O)N3CCC4(CC3)OCCO4)CC2)CC1` was tested, and the activation was 0.48%. `CC(=O)c1cccc(-n2nnnc2SCC(=O)NNC(=O)C2CCCCC2)c1` was tested, and the activation was 6.48%. With `C#CCOCCOCCOCCNc1nc(N2CCN(C(=O)CCCCCCCCCCNC(=O)[C@H](CCCCN)n3cc(C)nn3)CC2)nc(N2CCN(C(=O)CCCCCCCCCCNC(=O)[C@H](CO)n3cc(CCCSC)nn3)CC2)n1` the activation was 29.3% (active). Compound `Cn1nccc1C(=O)N1CCCC(C(=O)c2ccc(Oc3ccccc3)cc2)C1` (configuration not stated) has an activation of -8.2%. For `COc1ccc(C(=O)CN2C(=O)NC(C)(c3ccc(C)cc3)C2=O)cc1OC` (configuration not stated), the activation was -1.44%. Work on `COC(=O)COc1ccc2c(=O)c(Oc3ccccc3Br)coc2c1` yielded an activation of 1.55%.
